The list is not random: actives were taken first. Their share in the collection is about 3.3%.
TLR4-MyD88 BLA: inhibitors of human TLR4-MyD88 binding. O00206+Q99836. HeLa CL3-4 TLR4/MyD88 BLA complementation, FRET ratio. inhibition, % at 8.4 µM. hit rate 0.18% among 200,000. AID 861; in the data active means inhibition above about 25%;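 further: 0% = vehicle and 100% = reference inhibitor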
ABHD5-PLIN5 inh: ABHD5-PLIN5 protein interaction inhibition | Q00G26+Q8WTS1 | Split G. princeps luciferase complementation, luminescence, 4 h | inhibition, % at 4 µM | hit rate 0.78% among 360,000;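 active means inhibition above the mean inhibition across every tested compound plus 3 SD, cut at about 22% in these data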;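 further: 0% = DMSO only wells and the 100% control is not disclosed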
NOD2-RIPK2 inh: inhibitors of human NOD2-RIPK2 interaction; AID 624267; O43353; hit rate 0.38% among 360,000; CHO BLA complementation NOD2-RIPK2, CCF4 ratio; inhibition, % at 4.98 µM; in the data active means inhibition above about 21%;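 further: 0% = vehicle only and 100% = reference blocker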
rCAG binder-1: binds r(CAG) RNA repeats. r(CAG) RNA repeat, TO-PRO-1 dye displacement fluorescence. inhibition, % at 3 µM. hit rate 1.3% among 370,000;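 active means inhibition above the plate cutoff, the mean of all test compounds on that plate plus 3 SD, cut at about 35% in these data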;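 further: 0% = DMSO alone and 100% = 100 µM mitoxantrone as full dye displacement; higher means more dye released from RNA so lower well fluorescence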
TLR9-MyD88 block: blocks human TLR9 binding to MyD88; Q9NR96+Q99836; CHO BLA complementation TLR9-MyD88, CCF4 FRET ratio; inhibition, % at 4.98 µM; hit rate 0.21% among 340,000;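 active means inhibition above the mean over all tested compounds plus 3 SD, cut at about 21% in these data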;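 further: 0% = DMSO only wells and 100% = clavulanate BLA inhibitor control wells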
PRMT1 FP inh: PRMT1 (human) inhibition, primary screen; recombinant PRMT1, activity-based probe fluorescence polarization; hit rate 1.3% among 370,000; AID 652257; inhibition, % at 2.79 µM;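 active means inhibition above about 21% made by adding two undisclosed values, limit read from the data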
Target sequence (Q99873 whole entry, looked up): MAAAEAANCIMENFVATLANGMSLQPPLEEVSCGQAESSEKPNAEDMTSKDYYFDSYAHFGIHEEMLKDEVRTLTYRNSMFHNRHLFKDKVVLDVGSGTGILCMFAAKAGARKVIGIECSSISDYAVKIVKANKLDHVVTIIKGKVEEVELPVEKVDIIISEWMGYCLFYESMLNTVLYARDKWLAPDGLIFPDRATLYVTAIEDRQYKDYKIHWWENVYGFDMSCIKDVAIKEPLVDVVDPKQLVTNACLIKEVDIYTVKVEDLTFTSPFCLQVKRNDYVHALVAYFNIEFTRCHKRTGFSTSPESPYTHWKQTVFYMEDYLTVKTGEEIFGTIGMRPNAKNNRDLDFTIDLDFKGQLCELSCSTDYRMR
rCAG binder conf: r(CAG) RNA repeat binding, confirmation. inhibition, % at 3 µM. shares compounds with rCAG binder-1. hit rate 70% among 4,300. TO-PRO-1 dye displacement fluorescence;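 active means inhibition above a per-plate cutoff, the mean inhibition of sample wells plus 3 SD, cut at about 35% in these data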;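 further: loss of TO-PRO-1 fluorescence as compound displaces dye from 1x1 AA loop RNA; 0% = DMSO only wells and 100% = 100 µM mitoxantrone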
dCAG dye counter: disrupts DNA CAG TO-PRO-1 complex, flagging rCAG hits; hit rate 94% among 4,300; shares compounds with rCAG binder-1; AID 652068; d(CAG) DNA oligo TO-PRO-1 dye displacement, fluorescence; inhibition, % at 3 µM;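 active means inhibition above its plate's cutoff, the mean test-well inhibition plus 3 SD, cut at about 4.8% in these data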;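 further: 0% = DNA dye mix with DMSO and 100% = 100 µM mitoxantrone; hits displace the dye from DNA and so lower well fluorescence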
dCAG dye DR: counter-screen for rCAG binders: inhibitors of DNA CAG TO-PRO-1 complex; shares compounds with rCAG binder-1; DNA CAG/GTC duplex TO-PRO-1 dye displacement fluorescence; IC50, µM; hit rate 20% among 250; AID 686960; in the data active means IC50 below about 10 µM
dCAG TOPRO ctr: DNA CAG dye complex inhibition, late stage dose response. hit rate 80% among 30. d(CAG) DNA duplex TO-PRO-1 dye displacement, fluorescence. shares compounds with rCAG binder-1. IC50, µM. AID 720649
rCAG binder-2: binds r(CAG) RNA repeats in late stage dose response; shares compounds with rCAG binder-1; r(CAG) RNA TO-PRO-1 dye displacement, fluorescence; IC50, µM; hit rate 100% among 30
* = called active by the depositor. Unless noted, how the calls were made is not given here.

For Nc1ccc(C(=O)Nc2nc3ccccc3s2)cc1 the results were TLR4-MyD88 BLA 0, ABHD5-PLIN5 inh 13, NOD2-RIPK2 inh 5, rCAG binder-1 2, TLR9-MyD88 block 9 and PRMT1 FP inh 2.
Screening COc1cc([N+](=O)[O-])cc(/C=N/NC(=O)C(C)Nc2ccccc2C)c1O (centres undefined) returned TLR4-MyD88 BLA 8, ABHD5-PLIN5 inh 7, NOD2-RIPK2 inh -7, rCAG binder-1 36*, TLR9-MyD88 block -3, PRMT1 FP inh -4, rCAG binder conf 29 and dCAG dye counter 10*.
For O=C(CN1C(=O)S/C(=C\c2cc(Cl)c(O)c(Cl)c2)C1=O)Nc1ccccc1 the results were ABHD5-PLIN5 inh -3, NOD2-RIPK2 inh -2, rCAG binder-1 48*, TLR9-MyD88 block 2, PRMT1 FP inh -2, rCAG binder conf 50* and dCAG dye counter 16*.
Screening COCCNC(=O)C(C)OC(=O)C1=Cc2ccccc2OC1 (centres undefined) returned TLR4-MyD88 BLA -8, ABHD5-PLIN5 inh 2, NOD2-RIPK2 inh 0, rCAG binder-1 -3, TLR9-MyD88 block 3 and PRMT1 FP inh -8.
For CCOC(=O)c1sc(N/N=C/c2cc(Br)c(O)c(OC)c2)nc1C the results were ABHD5-PLIN5 inh -8, NOD2-RIPK2 inh -1, rCAG binder-1 48*, TLR9-MyD88 block -2, PRMT1 FP inh 6, rCAG binder conf 38* and dCAG dye counter 17*.
N#Cc1c(-c2ccccc2)nc(SCc2ccc(Cl)cc2)[nH]c1=O was read as ABHD5-PLIN5 inh 3, NOD2-RIPK2 inh 2, rCAG binder-1 83*, TLR9-MyD88 block -5, PRMT1 FP inh 4, rCAG binder conf 76* and dCAG dye counter 39*.
`CCc1cccc(OCC(=O)Nc2ccc(S(=O)(=O)Nc3onc(C)c3C)cc2)c1` gave TLR4-MyD88 BLA -9, ABHD5-PLIN5 inh -4, NOD2-RIPK2 inh -5, rCAG binder-1 37*, TLR9-MyD88 block 1, PRMT1 FP inh -1, rCAG binder conf 31 and dCAG dye counter 7.1*.
COc1cc(C(=O)OCCc2cc3ccccc3c(=O)o2)cc(OC)c1OC was read as ABHD5-PLIN5 inh 1, NOD2-RIPK2 inh -2, rCAG binder-1 3, TLR9-MyD88 block 3 and PRMT1 FP inh 1.
Cc1cc(Cl)ccc1NC(=O)CCC(=O)N/N=C/c1cc([N+](=O)[O-])ccc1O was read as TLR4-MyD88 BLA 6, ABHD5-PLIN5 inh -3, NOD2-RIPK2 inh 8, rCAG binder-1 3, TLR9-MyD88 block -7 and PRMT1 FP inh -1.
For COc1cc(NS(=O)(=O)c2ccc(NC(=S)NC(=O)C3CCCC3)cc2)nc(OC)n1 the results were TLR4-MyD88 BLA 1, ABHD5-PLIN5 inh -4, NOD2-RIPK2 inh 2, rCAG binder-1 45*, TLR9-MyD88 block 6, PRMT1 FP inh 2, rCAG binder conf 33 and dCAG dye counter 10*.
Screening CCS(=O)(=O)Nc1ccc2c(c1)C(=O)N(C)[C@@H]1CC[C@H](CC(=O)N[C@@H]3CCN(Cc4ccccc4)C3)O[C@H]1CO2 returned rCAG binder-1 9 and PRMT1 FP inh 1.

High-throughput results (PubChem BioAssay)
